The source of these data is PubChem BioAssay.

The source made the active and inactive calls.

Assay [1] deals with Wnt5a (protein binding on small-molecule microarray). The experiment in a line: small molecules binding Wnt5a protein – biophysical, small-molecule microarray, 635/667 nm fluorescence, primary screen (AID 1142).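 Also: fluorescence read at 667 nm with signal to noise per printed feature.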 As to conditions: 635 nm fluorescence, higher = more signal.
A short description of assay [2]: ATP-based viability of Huh7 replicon cells – cell-based, CellTiter-Glo luminescence, basal, 48 h, cytotoxicity control for HCV replication inhibitor project, primary screen (AID 1143).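 Also: Huh7 hepatoma cells carrying a hepatitis C replication reporter with no stimulus; test concentration not given here.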 As to conditions: higher = more signal, called active from +8 up or from −8 down. On the technique in general: A replicon is a self-replicating genome or part of one, used to study replication in cells.

Assay [3] in a line: basal CRE-LacZ reporter activity in PC12 – cell-based, unstimulated, primary screen (AID 1145). As to conditions: no forskolin, luminescence, 4.5 h, higher = more signal, called active from +8 up or from −8 down.
The nature of assay [4]: forskolin-driven CRE-LacZ activity in PC12 – cell-based, CRE-LacZ reporter, forskolin-stimulated, primary screen (AID 1146).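 Also: PC12 cells with 6xCRE LacZ reporter stimulated by forskolin 10 µM; beta-galactosidase reporter signal reflecting CREB driven transcription.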 As to conditions: luminescence, 4.5 h, higher = more signal, called active from +8 up or from −8 down.
The target in assay [5] is Streptavidin (Streptomyces avidinii) (UniProt P22629). Description: compounds binding control protein streptavidin – biophysical, small-molecule microarray, 635/667 nm fluorescence, artefact control for SMM compound annotation, primary screen (AID 1147).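 Also: signal reflects streptavidin binding to arrayed compounds as a control protein.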 As to conditions: higher = more signal.
Sequence of Streptavidin (Streptomyces avidinii) (P22629 whole entry, looked up): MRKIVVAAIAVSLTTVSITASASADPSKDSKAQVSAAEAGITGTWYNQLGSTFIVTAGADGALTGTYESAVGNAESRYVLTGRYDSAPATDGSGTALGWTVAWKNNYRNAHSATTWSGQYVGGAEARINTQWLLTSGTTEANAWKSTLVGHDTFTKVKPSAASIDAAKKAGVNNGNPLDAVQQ
Assay [6] can be described thus: probe aInhba binding on compound microarray – biochemical, small-molecule microarray, 635/667 nm fluorescence, primary screen (AID 1148).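 Also: score merges 667nm spot fluorescence with signal-to-noise for antibody binding to printed compounds.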 The following applies: higher = more signal.
For assay [7], the target named is Torsin-1A (Homo sapiens) (UniProt O14656). The experiment in a line: TOR1A wild-type binding on microarray – cell lysate, small-molecule microarray, lysate, 635/667 nm, primary screen (AID 1149). The following applies: COS7 hTOR1A-WT lysate, 635 nm fluorescence, higher = more signal.
Sequence of Torsin-1A (Homo sapiens) (O14656 whole entry, looked up): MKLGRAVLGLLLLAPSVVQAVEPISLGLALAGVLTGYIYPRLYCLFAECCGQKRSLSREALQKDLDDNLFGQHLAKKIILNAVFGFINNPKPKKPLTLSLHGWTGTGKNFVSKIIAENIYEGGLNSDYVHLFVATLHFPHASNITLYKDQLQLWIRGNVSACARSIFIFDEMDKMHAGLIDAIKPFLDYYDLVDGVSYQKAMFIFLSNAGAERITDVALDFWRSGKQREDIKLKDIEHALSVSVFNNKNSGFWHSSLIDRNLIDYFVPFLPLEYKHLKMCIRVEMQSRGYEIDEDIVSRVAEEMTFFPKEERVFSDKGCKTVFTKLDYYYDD
Assay [8] has the same target. Description: torsin A mutant lysate binding on microarrays – cell lysate, small-molecule microarray, COS7 lysate, 635/667 nm fluorescence, primary screen (AID 1150).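 Also: score pools 667 nm emission and signal to noise measuring lysate protein binding.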 The following applies: COS7 hTOR1A mutant lysate, 635 nm fluorescence, higher = more signal.
The subject of assay [9] is Sonic hedgehog protein (Shh). The experiment in a line: Sonic hedgehog microarray binding compounds – biochemical, small-molecule microarray, 635/667 nm fluorescence, primary screen (AID 1151).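 Also: Shh protein binding to compounds spotted on small-molecule microarray slides; score combines spot fluorescence intensity with signal-to-noise across triplicate slides.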 The following applies: 635 nm fluorescence, higher = more signal.
A short description of assay [10]: optical density shifts of acrAB sulA E. coli – strain DRC41, OD650, 48 h, E. coli filamentation inducer project, primary screen (AID 1152).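 Also: E. coli MC1000 strain DRC41 lacking acrAB efflux pump and sulA.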 As to conditions: higher = more signal, called active from +8 up or from −8 down.
Assay [11] in a line: probe aLefty1 binding on compound microarray – biochemical, small-molecule microarray, 635/667 nm fluorescence, primary screen (AID 1153).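 Also: score merges spot fluorescence with signal-to-noise ratio from the scanned slide images.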 The following applies: higher = more signal.
The nature of assay [12]: plasmodial surface anion channel blockers, osmotic lysis – cell-based, P. falciparum Indochina, OD700, 1 h, primary screen (AID 1154). The following applies: P. falciparum Indochina infected RBC osmotic lysis, higher = more signal, called active from +8 up or from −8 down.
Assay [13] is described as follows: plasmodial surface anion channel blockers, osmotic lysis – cell-based, P. falciparum Indochina, OD700, 2 h, primary screen (AID 1155).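 Also: lysis reports solute entry through the parasite surface anion channel PSAC.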 As to conditions: P. falciparum Indochina infected erythrocytes, higher = more signal, called active from +8 up or from −8 down.
Assay [14] can be described thus: changes in parasitized red cell lysis, either direction – P. falciparum Indochina, OD700, 3 h, PSAC antagonist project, primary screen (AID 1156). As to conditions: P. falciparum-infected erythrocytes, osmotic lysis, higher = more signal, called active from +8 up or from −8 down.
Assay [15] is described as follows: plasmodial surface anion channel blockers, osmotic lysis – cell-based, P. falciparum Indochina, OD700, 18 h, primary screen (AID 1157). As to conditions: P. falciparum Indochina infected erythrocytes, osmotic lysis OD700, 18 h; higher = more signal, called active from +8 up or from −8 down.
Assay [16] in a line: S6 kinase pathway phospho-S6 level changes – cell-based, A549, cytoblot, luminescence, serum-stimulated, primary screen (AID 1158).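 Also: serum-stimulated A549 lung adenocarcinoma cells; signal is phosphorylated S6 detected by cytoblot immunostaining with HRP secondary.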 The following applies: 5 h, higher = more signal.
The target in assay [17] is NADPH oxidase 2 (Homo sapiens) (UniProt P04839). Description: compounds shifting NOX2 Amplex Red fluorescence – cell-based, HEK293-NOX2, PMA-stimulated, NOX inhibitor project, primary screen (AID 1159). Also: test concentration not given here. The following applies: 45 min, higher = more signal, called active from +8 up or from −8 down.
Sequence of NADPH oxidase 2 (Homo sapiens) (P04839 whole entry, looked up): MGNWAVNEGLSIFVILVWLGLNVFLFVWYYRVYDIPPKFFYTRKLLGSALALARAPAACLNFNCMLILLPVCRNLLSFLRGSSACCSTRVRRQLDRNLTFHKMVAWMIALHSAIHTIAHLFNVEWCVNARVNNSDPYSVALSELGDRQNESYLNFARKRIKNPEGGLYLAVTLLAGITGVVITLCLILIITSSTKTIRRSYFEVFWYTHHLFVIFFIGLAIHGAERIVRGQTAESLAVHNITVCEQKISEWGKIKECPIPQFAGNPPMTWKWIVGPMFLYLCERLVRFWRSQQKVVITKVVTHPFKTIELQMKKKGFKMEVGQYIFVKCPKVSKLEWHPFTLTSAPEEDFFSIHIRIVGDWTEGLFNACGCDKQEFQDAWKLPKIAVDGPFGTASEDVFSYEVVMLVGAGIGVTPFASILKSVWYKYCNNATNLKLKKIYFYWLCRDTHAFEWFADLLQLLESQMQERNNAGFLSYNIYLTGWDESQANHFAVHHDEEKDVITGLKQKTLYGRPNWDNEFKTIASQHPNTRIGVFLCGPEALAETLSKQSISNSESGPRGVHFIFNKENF
The target in assay [18] is NADPH oxidase 4 (Homo sapiens) (UniProt Q9NPH5). The experiment in a line: compounds shifting NOX4 Amplex Red fluorescence – cell-based, HEK293-NOX4, tetracycline-induced, NOX inhibitor project, primary screen (AID 1160). The following applies: HEK293-NOX4, Amplex Red H2O2 fluorescence, 45 min; higher = more signal, called active from +8 up or from −8 down.
Sequence of NADPH oxidase 4 (Homo sapiens) (Q9NPH5 whole entry, looked up): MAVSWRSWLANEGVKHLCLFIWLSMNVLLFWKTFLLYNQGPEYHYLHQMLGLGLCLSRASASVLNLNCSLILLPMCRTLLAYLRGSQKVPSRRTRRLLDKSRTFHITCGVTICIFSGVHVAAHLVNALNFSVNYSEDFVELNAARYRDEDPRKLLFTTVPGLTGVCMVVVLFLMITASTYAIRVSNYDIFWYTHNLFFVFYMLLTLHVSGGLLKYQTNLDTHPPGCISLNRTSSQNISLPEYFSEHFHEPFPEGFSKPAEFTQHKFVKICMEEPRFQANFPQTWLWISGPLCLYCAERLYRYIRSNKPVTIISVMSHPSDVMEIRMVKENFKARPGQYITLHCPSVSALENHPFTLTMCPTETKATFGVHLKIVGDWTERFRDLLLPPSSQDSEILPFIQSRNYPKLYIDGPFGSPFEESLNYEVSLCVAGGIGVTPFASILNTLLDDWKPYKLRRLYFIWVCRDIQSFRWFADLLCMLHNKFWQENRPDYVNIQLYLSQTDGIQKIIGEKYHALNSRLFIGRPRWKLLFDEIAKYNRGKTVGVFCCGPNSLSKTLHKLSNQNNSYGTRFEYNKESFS
Assay [19] has as its target NADPH oxidase 5 (Homo sapiens) (UniProt Q96PH1). The experiment in a line: compounds shifting NOX5 Amplex Red fluorescence – cell-based, HEK293-NOX5, NOX inhibitor project, primary screen (AID 1161). The following applies: HEK293-NOX5, ionomycin, 45 min, higher = more signal.
Assay [20] in a line: compound effects on lung adenocarcinoma cell viability – A549, calcein-AM fluorescence, 48 h, basal, profiling panel (AID 1162). Also: test concentration not given here. As to conditions: higher = more signal.

Sequence of NADPH oxidase 5 (Homo sapiens) (Q96PH1 whole entry, looked up): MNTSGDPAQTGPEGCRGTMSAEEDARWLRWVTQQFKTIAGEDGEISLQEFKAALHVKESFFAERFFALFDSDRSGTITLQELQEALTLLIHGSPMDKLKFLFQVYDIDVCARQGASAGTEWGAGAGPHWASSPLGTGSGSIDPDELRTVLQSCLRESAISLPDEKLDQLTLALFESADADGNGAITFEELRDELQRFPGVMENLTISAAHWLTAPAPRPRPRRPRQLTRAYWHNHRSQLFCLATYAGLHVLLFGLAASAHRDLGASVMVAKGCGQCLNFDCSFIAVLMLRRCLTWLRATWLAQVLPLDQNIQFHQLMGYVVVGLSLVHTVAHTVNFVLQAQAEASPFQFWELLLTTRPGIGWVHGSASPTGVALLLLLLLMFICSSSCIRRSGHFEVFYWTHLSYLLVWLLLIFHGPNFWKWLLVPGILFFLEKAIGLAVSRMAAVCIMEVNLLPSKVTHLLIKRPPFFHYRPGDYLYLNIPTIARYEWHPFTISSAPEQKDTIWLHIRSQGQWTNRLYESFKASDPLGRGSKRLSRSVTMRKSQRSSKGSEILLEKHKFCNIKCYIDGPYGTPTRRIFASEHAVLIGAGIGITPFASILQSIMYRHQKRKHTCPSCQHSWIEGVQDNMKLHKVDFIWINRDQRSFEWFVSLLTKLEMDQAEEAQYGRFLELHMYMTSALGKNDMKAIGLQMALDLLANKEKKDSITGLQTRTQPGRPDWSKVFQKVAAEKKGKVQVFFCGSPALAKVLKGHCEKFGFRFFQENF

`CCOC(=O)C[C@H]1[C@H](OC(=O)c2ccc(-c3ccccc3)cc2)[C@@H](NC(=O)C2CCCCC2)c2cc(OCCCO)ccc2N1C(=O)c1ccc2ccccc2n1`: the composite z-score amounted to 0.0447 in [1]; 0.391 in assay [5]; 0.0582 in assay [6]; 0.688 with Torsin-1A (Homo sapiens) [7]; 0.525 with Torsin-1A (Homo sapiens) [8]; 0.21 in assay [9]. The same compound displayed a composite z-score in assay [11] of 0.0278. Besides, the z-score in [2] was -0.0226 (inactive); in [3], 3.51 (inactive); in assay [4] it was -0.876 (inactive); in assay [10] it was 2.69 (inactive); in assay [12], 1.45 (inactive); in [13], -0.755 (inactive). The z-score was -0.0072 (inactive) in [14]; -1.16 (inactive) in assay [15]; 1.5 in assay [16]; 1.13 (inactive) in assay [17]; 1.3 (inactive) in assay [18]; 1.94 in assay [19]. Further, in assay [20], the z-score was 1.23.
Turning to `C=CCNC(=O)[C@@H]1[C@H]2C(=O)O[C@H](c3ccccc3)[C@H](c3ccccc3)N2[C@H](c2ccc(O)cc2)[C@@]12C(=O)Nc1ccccc12`, the composite z-score was 0.154 in assay [1]; -0.171 in [5]; -0.218 in assay [6]; -0.0795 with Torsin-1A (Homo sapiens) [7]; -0.264 with Torsin-1A (Homo sapiens) [8]; 1.05 in [9]. The composite z-score in [11] was -0.22. Further, the z-score was -2.84 (inactive) in [2]; -0.348 (inactive) in assay [3]; -1.3 (inactive) in [4]; 1.88 (inactive) in assay [10]; 3.11 (inactive) in assay [12]; 0.87 (inactive) in [13]. For the same compound, the z-score in [14] is 0.253 (inactive); in [15], 0.983 (inactive); in assay [16], 0.686; in assay [17], -0.00775 (inactive); in assay [18] it was -1.9 (inactive); in assay [19], -1.37. Besides, the z-score in assay [20] is 0.106.
`C=C[C@H](OC)[C@@H](OC(=O)Nc1ccc(OC)cc1)c1ccc(OC)c(O)c1`: the composite z-score in assay [1] is -0.307; in assay [5] it was -1.38; in assay [6], -0.348; with Torsin-1A (Homo sapiens) [7], -0.86; with Torsin-1A (Homo sapiens) [8] it was -0.657; in assay [9] it was 0.149. For the same compound, the composite z-score in assay [11] was -0.0984. Moreover, the z-score in assay [2] was -0.088 (inactive); in assay [3] it was 2.03 (inactive); in assay [4] it was -1.53 (inactive); in [10], 2.02 (inactive); in assay [12] it was 1.27 (inactive); in [13], -1.23 (inactive). The z-score in assay [14] was -1.84 (inactive); in assay [15], -1.83 (inactive); in [16], -0.443; in assay [17], -2.28 (inactive); in assay [18], -1.92 (inactive); in [19], -2. The z-score in [20] was 0.29.
On to `C=CCNC(=O)[C@@H]1[C@H]2C(=O)O[C@H](c3ccccc3)[C@H](c3ccccc3)N2[C@H](c2ccc(O)cc2)[C@@]12C(=O)Nc1ccc(C#Cc3ccc(OC)cc3)cc12`, for which the composite z-score turned out to be 0.212 in [1]; 1.16 in assay [5]; 0.0228 in assay [6]; 0.248 in the assay with Torsin-1A (Homo sapiens) [7]; 0.286 in the assay with Torsin-1A (Homo sapiens) [8]; 0.551 in assay [9]. The composite z-score in assay [11] is 0.159. The z-score in [2] is -4.8 (inactive); in assay [3] it was -0.0784 (inactive); in assay [4] it was -1.25 (inactive); in assay [10], 2.73 (inactive); in [12], 1.27 (inactive); in [13], -0.224 (inactive). Besides, the z-score in assay [14] is 0.375 (inactive); in assay [15] it was -0.957 (inactive); in assay [16], 0.98; in assay [17] it was 1.35 (inactive); in assay [18], 1.23 (inactive); in [19], 0.0881. Moreover, in [20], the z-score was -0.629.
